Screens deposited in PubChem by National Center for Advancing Translational Sciences (NCATS).
Hits are enriched below; roughly 7.9% of the tested compounds scored in any of these assays.
MCF10A rereplic = inducers of DNA re-replication in MCF 10A breast cells; Potency, µM (highest dose often 46.1 µM), inactives show top-dose activity, positive = re-replication, usual class: activators; AID 624296; 350,000 tested, 2.9% active; MCF 10A DNA re-replication, Hoechst nuclear intensity, 48 h; note: % of control where 0% means no effect; nearly all actives have a fitted effect of over 50% in size
KB-V1 cytotox = kills drug-selected multidrug resistant KB-V1 cells; KB-V1 MDR cells viability, CellTiter-Glo, 72 h; 400,000 tested, 3.4% active; Potency, µM (series often up to 46.1 µM), usual class: cytotoxic; note: % is set by controls: 0 for no effect and ±100 for the full control effect; nearly all actives have a fitted effect of over 60% in size
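Cytotoxicity via CellTiter-Glo luminescence after 72 h compound exposure at 37 degrees C. Cells: drug-selected KB-V1 line, DMEM phenol-red free plus 10% FBS. Compounds tested at multiple concentrations; normalized data fitted to concentration-effect curves.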
KB-3-1 tox = KB-3-1 parental cell cytotoxicity | KB-3-1 viability, CellTiter-Glo ATP luminescence, 72 h | Potency, µM (doses to about 46.1 µM), usual class: cytotoxic | 400,000 tested, 1.4% active; note: % is set by controls: 0 for no effect and ±100 for the full control effect; nearly all actives have a fitted effect of over 60% in size
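Multi-concentration cytotoxicity screen in KB-3-1 cells grown in DMEM lacking phenol red with 10% FBS. After 72 h at 37 °C with compound, ATP-dependent luminescence was recorded.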
HT1080 IDH1KD tx = toxicity to HT-1080 IDH1 knockdown cells (counter line). HT-1080 IDH1 knockdown viability, ATP luminescence, 48 h. Potency, µM (highest dose often 46.1 µM), without a hit: top-dose activity, negative = toxicity, most hits filed as cytotoxic. AID 686971. 360,000 tested, 2% active;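 note: 0% = DMSO wells and -100% = cell-free medium wells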
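CellTiter-Glo luminescence after 48 h compound exposure at 37 degrees C of IDH1-knockdown HT-1080 cells in 5% FBS RPMI. %Activity scaled between DMSO wells and cell-free media wells, with curves fitted and assigned curve classes.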
SW480 rereplic = inducers of DNA re-replication in SW480 colon cancer cells. SW480 DNA re-replication, Hoechst DNA content imaging, 48 h. 340,000 tested, 1.8% active. Potency, µM (top dose mostly 46.1 µM), for inactives: top-dose re-replication activation, most hits filed as activators; note: % of control where 0% means no effect; nearly all actives have a fitted effect of over 55% in size
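SW480 cells exposed to compounds for 48 hr at 37 C, 5% CO2, then Hoechst-stained 40 min. Nuclear DNA content imaged by fluorescence scanning (405 nm excitation, 500-530 nm emission); re-replication scored as increased high-intensity nuclei.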
HT1080-NT tox = kills 2HG-producing HT-1080-NT fibrosarcoma cells | HT-1080-NT fibrosarcoma viability, CellTiter-Glo ATP luminescence, 48 h | Potency, µM (top dose mostly 46.1 µM), inactives show at the top dose activity, negative = less viability, usual class: cytotoxic | 360,000 tested, 1.6% active | AID 686970;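 note: NT is the 2HG producing partner of a matched IDH1 knockdown line; 0% = DMSO-treated cells and -100% = media-only wells without cells; nearly all actives have a fitted effect of over 55% in size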
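HT-1080-NT fibrosarcoma cells (2HG-overproducing), 750 cells/well in RPMI with 5% FBS, dosed after 2 h and incubated 48 h at 37C. CellTiter-Glo luminescence normalized to DMSO and no-cell wells; concentration-response curves fitted and classed.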
Starred values were filed as active, the others as inactive; i = inactive; ? = inconclusive; . = no result given; [ ] = dose if it differs, or a comment. Calls come from the whole dose curve; as a rule, active = well fitted curve in the direction sought with a large enough effect; inconclusive = small, poorly fitted or top-dose-only effect, or another doubt; inactive = no such curve, though single readings can be large; an effect the other way counts as inactive or inconclusive. Potency is the fitted concentration of half-maximal effect.

SMILES	MCF10A rereplic	KB-V1 cytotox	KB-3-1 tox	HT1080 IDH1KD tx	SW480 rereplic	HT1080-NT tox
Cc1ccccc1-c1cc(C(=O)n2cccn2)c2cc(Cl)ccc2n1	2%	i	?	10µM*	3%	?
O=C(c1ccccc1)c1cnc(Nc2ccccc2Cl)s1	?	13µM*	i	-15%	22%	-3%
CCn1c(CN2CCCCC2)nc2cc(NC(=O)c3ccc([N+](=O)[O-])cc3)ccc21	.	6.5µM*	i	.	.	.
O=C(CSc1nc(-c2ccc(F)cc2)[nH]c1-c1ccc(F)cc1)Nc1ccc2c(c1)OCO2	.	i	?	.	.	.
COc1cc(C(=O)Nc2sc3c(c2C#N)CCN(C(C)=O)C3)cc(OC)c1OC	11%	i	?	-7%	0%	-17%
COCCCNC(=O)C[C@@H]1C[C@@]2(C(=O)OC)CCCCC=C2N(Cc2ccc3c(c2)OCO3)C1=O	.	?	i	27%	.	19%
C(=C\c1ccco1)/C1=NN(c2ccccc2)C(c2ccco2)C1 (stereo not given)	2.1µM*	?	i	-24%	2.3µM*	-5%
Cc1cccc(N2CCN(C(=O)c3cc4c(=O)n(C)c5ccccc5c4s3)CC2)c1C	.	i	i	.	.	.
COC(=O)CNC(c1ccccc1)c1cc(Br)ccc1NC(=O)CNC(=O)OCc1ccccc1 (stereo not given)	?	?	i	21µM*	11%	?
CC(C)c1cc(Br)ccc1OCCCN1C(=O)NC(C)(C)C1=O	17%	13µM*	?	-12%	11%	-2%
CC1(C)OC(=O)C2(Cc3cc(C(F)(F)F)ccc3N3CCCCC32)C(=O)O1 (stereo not given)	.	?	i	.	.	.
Cc1cc(C)n(-c2nc(-c3ccc(Cl)c(Cl)c3)cs2)n1	7.1µM*	i	i	13%	-2%	?
OCCNCc1cc(Br)ccc1OCc1ccc(Cl)cc1	10%	9.2µM*	i	2%	14%	-1%
COc1cc(C(=O)Nc2nnc(Cc3ccccc3)s2)cc(OC)c1OC	?	i	i	10µM*	?	?
COc1cc2c(C(=O)N3CCN(c4ccc(C)cc4)C(C)C3)cn(CC(C)C)c(=O)c2cc1OC (stereo not given)	.	i	i	.	.	.
Cc1ccc2occ(CC(=O)N(Cc3ccc(Cl)cc3)Cc3ccco3)c2c1	.	?	i	.	.	.
CC1CCC(C(C)C)C(OC(=O)COC(=O)c2ccc(N)cc2)C1 (stereo not given)	23µM*	i	i	-10%	-9%	-4%
OC(CNCc1ccccc1)COCc1ccc(Cl)cc1 (stereo not given)	-41%	i	i	-16%	29%	-27%
Nc1cccc(-c2nc3cc(S(=O)(=O)c4ccc5oc(-c6cccc(N)c6)nc5c4)ccc3o2)c1	?	?	?	?	6.5µM*	?
Cc1ccc(NC(=O)c2ccccc2NS(=O)(=O)c2ccc(Cl)s2)cc1	9.2µM*	7.3µM*	10µM*	?	?	21µM*
COc1ccccc1NC(=O)C(=O)NCC(c1ccc2c(c1)OCO2)N1CCN(C)CC1 (stereo not given)	.	i	i	.	.	.
Cc1nc2nc(C)c(CCC(=O)NCc3ccccc3)c(C)n2n1	.	i	i	.	.	.
c1ccc2c(C(c3nnnn3-c3ccc4c(c3)OCCO4)N3CCCCC3)ccnc2c1 (stereo not given)	.	i	i	-13%	.	-19%
NCc1csc(Nc2ccc(C(=O)c3ccccc3)cc2)n1	.	?	5.8µM*	?	.	?
CCOC(=O)c1cc(-c2ccccc2)sc1NC(=O)C(C)OC(=O)c1cccnc1OCC (stereo not given)	?	i	i	4%	2.9µM*	4%
SMILES	MCF10A rereplic	KB-V1 cytotox	KB-3-1 tox	HT1080 IDH1KD tx	SW480 rereplic	HT1080-NT tox
CCOc1ccc(S(=O)(=O)Nc2cc3c(C(=O)OC)c(COC)oc3c3ccccc23)cc1	.	15µM*	3.7µM*	.	.	.
Cc1cc(NC(=O)c2cccc(S(=O)(=O)N3CCCCCC3)c2)n(-c2ccccn2)n1	-6%	?	i	2%	5%	3%
COc1ccc(S(=O)(=O)NCc2ccc(C(=O)N3CCc4ccccc4C3)cc2)cc1	2%	5.8µM*	?	-1%	-4%	4%
C[C@H](CO)N1C[C@H](C)[C@@H](CN(C)Cc2ccncc2)Oc2c(NC(=O)Cc3ccccc3)cccc2C1=O	1%	i	16µM*	15µM*	?	?
COc1cccc2oc3cc(C#CC4(O)CCCCC4)ccc3c(=O)c12	?	i	i	-9%	-2%	-10%
CCOc1ccc(NC(=O)[C@@H]2CCCN2C(=O)c2cccs2)cc1S(=O)(=O)N1CCCCC1	-1%	9.2µM*	i	16%	8%	2%
C[N+](C)(C)CCCCCC[N+](C)(C)C	0%	i	i	7%	-1%	?
COc1ccc(CN(C2CCCCC2C)S(=O)(=O)c2ccc(S(=O)(=O)N(C)C)cc2)cc1OC (stereo not given)	?	6.5µM*	i	-12%	29%	-4%
COc1cc(C(=O)Nc2ccc3c(c2)N(C(=O)CCN(C)C)c2ccccc2CC3)cc(OC)c1OC	13µM*	?	i	?	?	?
Cc1ccc(OCCC(=O)N(CCC(C)C)c2c(N)n(Cc3ccccc3)c(=O)[nH]c2=O)cc1	8%	i	i	-9%	7%	-9%
O=S(=O)(c1ccc(Br)cc1)c1nnn2c1nc(NCc1ccc3c(c1)OCO3)c1sccc12	.	i	i	.	.	.
COc1ccc(CC(=O)OCC(=O)Nc2ccc3[nH]c(=O)[nH]c3c2)cc1OC	.	?	i	19%	.	8%
C[C@H](CO)N1C[C@H](C)[C@H](CN(C)C(=O)Nc2ccc(F)cc2)OCc2cnnn2CCCC1=O	.	i	i	-5%	.	-3%
CCCCCCNC(=O)C(C#N)c1nc2ccccc2nc1N1CCOCC1 (stereo not given)	-4%	i	i	1%	-4%	1%
Cc1cc(/C=C2\Sc3ccccc3N2C)cc(C)[n+]1CC1CCCO1 (stereo not given)	?	i	0.65µM*	?	9.2µM*	9.2µM*
COc1ccc(N(Cc2ccccc2)S(=O)(=O)c2cccc(C(=O)Nc3ccccn3)c2)cc1	?	3.7µM*	?	-20%	13%	-13%
CC(=O)c1ccc(Nc2nc3c(S(=O)(=O)c4ccccc4)nnn3c3ccc(Cl)cc23)cc1	.	i	i	.	.	.
COc1ccc(/C=N/NC(=O)c2cccnc2)cc1COc1ccc([N+](=O)[O-])c(C)c1	2.1µM*	?	6.5µM*	2.1µM*	12µM*	2.6µM*
